Experimental data published in publication PMC6792352, “Limited Chemical Structural Diversity Found to Modulate Thyroid Hormone Receptor in the Tox21 Chemical Library” (Environmental Health Perspectives, 2019).
Counter-ions that a name gives are not always drawn.

tested on: thyroid hormone receptor (endogenous TRα and TRβ); set-up: species or system GH3-TRE-Luc (rat pituitary); GH3-TRE-Luc luciferase reporter, antagonist mode against 1 nM T3, loss of signal, qHTS; conditions: read-out: Average AC50 (uM) GH3-TRE-Antag, antagonist mode, 1 nM T3, no GH3 cytotoxicity hit

Row | Structure (SMILES) | AC50
1 | NCCNCCN [Diethylenetriamine] | 18 µM
2 | CC(Cc1ccccc1)(NC(=O)CN)c1ccccc1 (centres unmarked) [Remacemide hydrochloride] | 21.8 µM
3 | CCCCCCCCCCCC(=O)OCC(O)CO (centres unmarked) [1-Monolaurin] | 47.2 µM
4 | O=C(N[C@H]1N=C(c2ccccc2F)c2cccc3c2N(CC3)C1=O)c1cc2ccccc2[nH]1 [Pranazepide] | 12.1 µM
5 | CCCN1C[C@H](CSC)C[C@@H]2c3cccc4[nH]cc(c34)C[C@H]21 [Pergolide methanesulfonate] | 10.1 µM
6 | Oc1c(Cl)ccc(Cl)c1Cl [2,3,6-Trichlorophenol] | > 90 µM
7 | CCn1c2ccccc2c2cc(N)ccc21 [3-Amino-9-ethylcarbazole hydrochloride] | 46.6 µM
8 | CCOC(=O)C(C)Oc1ccc(Oc2cnc3cc(Cl)ccc3n2)cc1 (centres unmarked) [Quizalofop-ethyl] | 78.2 µM
9 | Cc1ccc(Nc2nccc(N(C)c3ccc4c(C)n(C)nc4c3)n2)cc1S(N)(=O)=O [Pazopanib] | 14 µM
10 | Cc1cccc(N(C)C(=S)Oc2ccc3ccccc3c2)c1 [Tolnaftate] | > 20 µM
11 | CC1(C)NC(=O)N(c2ccc([N+](=O)[O-])c(C(F)(F)F)c2)C1=O [Nilutamide] | 38.5 µM
12 | CCCN(CCC)S(=O)(=O)c1ccc(C(=O)O)cc1 [Probenecid] | 4.15 µM
13 | C[C@](N)(Cc1ccc(O)c(O)c1)C(=O)O [Methyldopa sesquihydrate] | > 50 µM
14 | CCOC(=O)C1=NN(c2ccccc2)C(=O)C1 [Ethyl 5-oxo-1-phenyl-4,5-dihydro-1H-pyrazole-3-carboxylate] | 47.8 µM
